The panel holds about 79,000 compounds, 15% with a hit somewhere; the sample as a whole holds those more often. Calls of active or inactive are those of the source. Cut-off read from the data, not from the text of the source: active = growth inhibition above about 70%; inactive = the rest.
Experiment: NCI Yeast Anticancer Drug Screen. Data for the rad14 strain (AID 159);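 note: 0% = growth of vehicle-treated control cultures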
Settings: S. cerevisiae rad14 strain growth inhibition, active compounds read high
Protocol: Growth inhibition of yeast strains with defined genetic alterations is measured as a screen for potential anti-cancer activity. Selected strains with alterations in DNA damage repair or cell cycle control were exposed to compounds and growth inhibition was measured relative to vehicle treated controls. The strain used in this assay is rad14

Measured: growth inhibition

C=C(CCCO)[C@@H]1CC[C@@](C)(O)[C@H]1C
inactive: at 1.2 µM -51% | at 3.7 µM -43% | at 11.0 µM -37% | at 33.0 µM -35% | at 100.0 µM -56%

CCN(CC)CC(O)c1cc(-c2ccc(Cl)cc2)nc2c(-c3ccccc3)cccc12 (stereo not given)
inactive: at 1.2 µM -2% | at 3.7 µM 4%
active: at 11.0 µM 99% | at 33.0 µM 98% | at 100.0 µM 95%

CCOC(=O)CNC(=O)c1[nH]cnc1/N=N/N(C)C
inactive: at 1.2 µM 2% | at 3.7 µM 2% | at 11.0 µM 1% | at 33.0 µM 1%
active: at 100.0 µM 97%

O=C(Nc1ccc2c(c1)Cc1c-2ccc([N+](=O)[O-])c1F)C(F)(F)F
inactive: at 1.2 µM 1% | at 3.7 µM 1% | at 11.0 µM 0% | at 33.0 µM 2% | at 100.0 µM 2%

O=NN(CCCl)C(=O)NCCCl
inactive: at 1.2 µM -2% | at 3.7 µM 1% | at 11.0 µM 3% | at 33.0 µM 3% | at 100.0 µM 11%

CCCCCCSc1nc(COC(=O)NC)c(COC(=O)NC)n1C
inactive: at 1.2 µM -3% | at 3.7 µM -4% | at 11.0 µM -4% | at 33.0 µM 28%
active: at 100.0 µM 99%

CN(N=O)C(=O)N[C@@H](C=O)[C@@H](O)[C@H](O)[C@H](O)CO
inactive: at 1.2 µM -1% | at 3.7 µM -3% | at 11.0 µM -2% | at 33.0 µM -2% | at 100.0 µM -4%

CN(CC(=O)O)c1ccc(/C=C/c2ccnc3ccccc23)cc1
inactive: at 1.2 µM -3% | at 3.7 µM -5% | at 11.0 µM -2% | at 33.0 µM 6% | at 100.0 µM 32%
